In PubChem BioAssay (NCATS):
Values joined by “and” are separate entries in the source; they are usually repeats but may differ in a detail not shown here. Equal values may be shown once. Results filed as inconclusive are left out. Active and inactive are the calls of the source. Unless noted, calls follow the shape of the dose curve; as a rule, active = well fitted curve in either direction with a large enough effect (not every such curve was filed as active); inconclusive = small, poorly fitted or top-dose-only effect, or another doubt; inactive = flat fitted curve, though single readings scatter.

Experiments:
[1] = AP1 Signaling Pathway (AID 357); also: % is scaled to controls: 0 for no effect and ±100 for the full control effect
Summary of the method: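 ME-180 cells with beta-lactamase reporter under AP-1 response element, stimulated with EC50 EGF; compounds tested in titration series, 5 h at 37 °C. CCF4 substrate added 2.5 h at room temperature; 460/530 nm emission ratio gave %activity and AC50.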

[2] = Stat Signaling Pathway (AID 446);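 also: ME-180 cervical cancer cells given 40 pM IL-6 alongside compound; SIE-controlled beta-lactamase reporter measured as 460/530 nm FRET emission ratio; % is scaled to controls: 0 for no effect and ±100 for the full control effect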
Summary of the method: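 FRET read-out (405 nm excitation, 460/530 nm emission) of a beta-lactamase reporter under a STAT-inducible element in ME-180 cervical carcinoma cells. Cells with compound receive 40 pM IL-6 for 5 h. Values are normalised to AC90 stimulation and AC90 JAK-inhibitor controls.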

[3] = target: Glucocorticoid receptor (Homo sapiens) (UniProt P04150); test: GR-GFP Redistribution (AID 450;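 active = compounds whose dose series gives a full or clear partial fitted curve of increased nuclear translocation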; also: potency is read from the fitted curve at half-maximal effect); settings: U2OS GR-GFP nuclear translocation, laser cytometry, 2 h
Glucocorticoid receptor (Homo sapiens), sequence (P04150 whole entry, looked up, the tested form may be a part): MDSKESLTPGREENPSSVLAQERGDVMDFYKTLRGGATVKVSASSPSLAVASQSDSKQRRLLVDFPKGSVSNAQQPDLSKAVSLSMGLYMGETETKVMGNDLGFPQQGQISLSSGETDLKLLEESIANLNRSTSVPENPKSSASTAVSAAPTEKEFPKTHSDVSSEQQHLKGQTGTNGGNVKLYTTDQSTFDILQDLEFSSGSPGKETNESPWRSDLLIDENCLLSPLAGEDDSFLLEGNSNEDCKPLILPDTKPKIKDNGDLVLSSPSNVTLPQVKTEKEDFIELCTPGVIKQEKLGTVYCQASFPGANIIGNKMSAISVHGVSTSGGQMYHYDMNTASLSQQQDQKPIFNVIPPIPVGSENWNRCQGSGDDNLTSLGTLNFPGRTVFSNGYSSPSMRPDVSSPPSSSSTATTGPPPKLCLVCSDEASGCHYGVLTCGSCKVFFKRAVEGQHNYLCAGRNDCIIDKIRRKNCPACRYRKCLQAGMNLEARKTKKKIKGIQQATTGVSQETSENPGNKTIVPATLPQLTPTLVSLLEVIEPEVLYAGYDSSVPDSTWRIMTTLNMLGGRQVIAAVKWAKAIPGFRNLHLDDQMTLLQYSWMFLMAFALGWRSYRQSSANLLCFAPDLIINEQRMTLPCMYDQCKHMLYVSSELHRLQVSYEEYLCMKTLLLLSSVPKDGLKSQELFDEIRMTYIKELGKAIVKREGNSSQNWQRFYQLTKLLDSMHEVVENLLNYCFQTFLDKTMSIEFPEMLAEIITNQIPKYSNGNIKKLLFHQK

[4] = target: Glucocorticoid receptor (Homo sapiens) (UniProt P04150); test: GR-EFC Redistribution (AID 451; calls by dose curve; also: potency is read from the fitted curve at half-maximal effect); settings: CHO-K1 GR-EFC translocation, beta-gal luminescence, 2 h
Summary of the method: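 Translocation of GR-ED fusion to nuclear EA restores b-gal, read by luminescence after 1 h room-temperature detection. Engineered CHO-K1 biosensor cells, 1,000/well, exposed 2 h at 37 C to titrations up to 46 uM final.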

[5] = target: Mitogen-activated protein kinase 10 (Mus musculus) (UniProt Q61831); test: JNK3 AlphaScreen Assay (AID 530);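 also: kinase came from lysate of stimulated human HepG2 cells; signal reports phosphorylation of biotinylated GST-cJun 1-79 at Ser73 with 10 µM ATP; % is scaled to controls: 0 for no effect and ±100 for the full control effect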
Summary of the method: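 Kinase buffer: 20 mM Tris-HCl pH 7.6, 10 mM MgCl2, 1 mM DTT, 0.1 mM Na3VO4, 0.01% Tween-20; ATP 10 uM. Substrate biotin-GST-cJun(1-79), enzyme from activated HepG2 lysates. Detection by Ser73 phospho-antibody AlphaScreen.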

[6] = target: 3',5'-cyclic-AMP phosphodiesterase 4B (Homo sapiens) (UniProt Q07343); test: qHTS Assay for Inhibitors of PDE-IV (AID 607; active = well fitted activation curve with a large enough effect in the main read-out, with a control signal flat, not every such curve was filed as active; also: % of control where 0% means no effect)
3',5'-cyclic-AMP phosphodiesterase 4B (Homo sapiens), sequence (Q07343 whole entry, looked up): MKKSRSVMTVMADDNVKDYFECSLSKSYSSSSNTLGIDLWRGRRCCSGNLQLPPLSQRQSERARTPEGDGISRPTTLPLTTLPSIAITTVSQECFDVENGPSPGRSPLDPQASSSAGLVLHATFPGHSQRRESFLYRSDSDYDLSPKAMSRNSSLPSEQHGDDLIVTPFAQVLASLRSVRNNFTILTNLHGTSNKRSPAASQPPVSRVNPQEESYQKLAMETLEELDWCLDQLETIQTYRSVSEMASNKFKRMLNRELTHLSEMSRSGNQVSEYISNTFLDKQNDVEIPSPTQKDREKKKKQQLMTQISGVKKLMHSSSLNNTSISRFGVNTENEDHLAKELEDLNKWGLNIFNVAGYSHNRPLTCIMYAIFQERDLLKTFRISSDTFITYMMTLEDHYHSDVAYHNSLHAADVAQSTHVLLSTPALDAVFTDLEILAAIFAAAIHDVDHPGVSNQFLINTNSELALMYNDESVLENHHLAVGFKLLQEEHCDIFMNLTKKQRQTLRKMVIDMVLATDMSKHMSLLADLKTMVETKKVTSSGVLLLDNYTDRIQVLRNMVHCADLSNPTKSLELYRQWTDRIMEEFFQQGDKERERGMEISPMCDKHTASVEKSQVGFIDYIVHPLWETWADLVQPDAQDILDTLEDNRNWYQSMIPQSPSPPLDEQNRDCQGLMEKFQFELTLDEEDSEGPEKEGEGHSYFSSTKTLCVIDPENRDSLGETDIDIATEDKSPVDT
Summary of the method: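 Cell-based read-out of cAMP via a modified cyclic nucleotide-gated channel and membrane potential dye (535/590 nm) in HEK293 cells expressing PDE4 endogenously. Compounds tested up to 22.9 uM final; 100 uM RO 20-1724 reference.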

[7] = qHTS Assay for Lipid Storage Modulators (AID 1519; calls by dose curve); settings: Drosophila S3 cells, BODIPY lipid droplet/cell ratio, laser cytometry, cells loaded with oleic acid; for activity change, negative = inhibition: at 25.7 µM (top of the series)
Summary of the method: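 Cells seeded at 5,000 per well were treated with compounds over a concentration series and loaded with oleic acid (400 uM, as added). Lipid droplet fluorescence (488 nm excitation, 500-530 nm channel) was read by laser-scanning cytometry and normalized to 20 uM Triacsin C.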

[8] = target: Ubiquitin carboxyl-terminal hydrolase 1 (Homo sapiens) (UniProt O94782); test: Inhibitors of USP1/UAF1: Pilot qHTS (AID 504865; active = well fitted curve in the direction sought with a large enough effect; an effect the other way counts as inactive or inconclusive; also: nearly all actives have a fitted effect of over 35% in size; also: potency is read from the fitted curve at half-maximal effect)
Ubiquitin carboxyl-terminal hydrolase 1 (Homo sapiens), sequence (O94782 whole entry, looked up): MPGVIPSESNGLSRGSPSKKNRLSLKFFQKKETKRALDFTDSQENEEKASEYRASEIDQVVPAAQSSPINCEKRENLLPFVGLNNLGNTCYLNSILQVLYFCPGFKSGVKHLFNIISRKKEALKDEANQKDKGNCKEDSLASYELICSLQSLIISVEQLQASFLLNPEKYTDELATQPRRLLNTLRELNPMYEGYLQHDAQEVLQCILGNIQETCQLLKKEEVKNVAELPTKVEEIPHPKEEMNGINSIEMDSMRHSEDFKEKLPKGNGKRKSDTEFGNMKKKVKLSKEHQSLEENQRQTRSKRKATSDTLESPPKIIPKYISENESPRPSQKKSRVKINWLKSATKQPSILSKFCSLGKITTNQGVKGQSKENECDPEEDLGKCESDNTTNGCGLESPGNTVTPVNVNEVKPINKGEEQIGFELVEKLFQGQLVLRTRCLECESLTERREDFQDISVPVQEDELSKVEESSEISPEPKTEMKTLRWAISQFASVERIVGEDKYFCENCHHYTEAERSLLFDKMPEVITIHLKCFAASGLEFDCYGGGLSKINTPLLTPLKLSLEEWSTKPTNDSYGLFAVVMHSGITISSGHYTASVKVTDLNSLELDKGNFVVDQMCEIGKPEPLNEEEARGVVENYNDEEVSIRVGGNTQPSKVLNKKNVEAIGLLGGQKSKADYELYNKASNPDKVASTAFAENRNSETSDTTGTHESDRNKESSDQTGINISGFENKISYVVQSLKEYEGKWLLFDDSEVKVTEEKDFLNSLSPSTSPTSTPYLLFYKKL
Summary of the method: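 Kinetic fluorescence assay: 1nM USP1/UAF1, 15 min compound preincubation, then 150nM Ub-Rho; 480/540 nm.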

[9] = NFAT Signaling Pathway (AID 444); settings: Jurkat NFAT-bla M1, carbachol, beta-lactamase ratio, 5 h;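 also: carbachol stimulus at about its EC50 of 1 µM final; % is scaled to controls: 0 for no effect and ±100 for the full control effect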
Summary of the method: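 Read-out: CCF4 FRET ratio (460 nm/530 nm) after 1 h RT dye loading, used for %activity and AC50 from titration series. Cells: Jurkat NFAT-β-lactamase/M1 line, treated with compound plus 1 uM carbachol for 5 h, 37 °C.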

[10] = target: Cytochrome P450 3A4 (Homo sapiens) (UniProt P08684); test: qHTS Assay for Activators of Cytochrome P450 3A4 (AID 885; active = well fitted curve in the direction sought with a large enough effect; an effect the other way counts as inactive or inconclusive; also: nearly all actives have a fitted effect of over 65% in size)
Cytochrome P450 3A4 (Homo sapiens), sequence (P08684 whole entry, looked up): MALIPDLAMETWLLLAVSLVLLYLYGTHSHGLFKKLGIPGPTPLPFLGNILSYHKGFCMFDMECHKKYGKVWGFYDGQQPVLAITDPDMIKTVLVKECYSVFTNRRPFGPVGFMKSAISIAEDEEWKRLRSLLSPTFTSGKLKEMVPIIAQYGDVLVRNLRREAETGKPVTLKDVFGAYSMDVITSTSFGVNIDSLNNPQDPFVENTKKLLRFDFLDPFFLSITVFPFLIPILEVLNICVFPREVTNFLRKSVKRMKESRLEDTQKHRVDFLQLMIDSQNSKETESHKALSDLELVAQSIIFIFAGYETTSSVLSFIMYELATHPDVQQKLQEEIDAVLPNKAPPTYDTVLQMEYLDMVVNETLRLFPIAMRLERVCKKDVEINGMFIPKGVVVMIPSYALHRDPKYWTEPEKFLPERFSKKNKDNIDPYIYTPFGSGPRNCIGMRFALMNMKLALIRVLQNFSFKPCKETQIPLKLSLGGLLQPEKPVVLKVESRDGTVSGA
Summary of the method: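 Luminescent readout of luciferin formed from 25 uM Luciferin-PPXE (KM level) by 20 nM CYP3A4 in 200 mM KPO4, with 60 min NADPH-driven reaction at room temperature after 10 min compound exposure. Ketoconazole (57 uM) defined 100% inhibition.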

[11] = target: Cytochrome P450 1A2 (Homo sapiens) (UniProt P05177); test: p450-cyp1a2 (AID 410; calls by dose curve;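 also: -100% = full effect of reference inhibitor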)
Cytochrome P450 1A2 (Homo sapiens), sequence (P05177 whole entry, looked up): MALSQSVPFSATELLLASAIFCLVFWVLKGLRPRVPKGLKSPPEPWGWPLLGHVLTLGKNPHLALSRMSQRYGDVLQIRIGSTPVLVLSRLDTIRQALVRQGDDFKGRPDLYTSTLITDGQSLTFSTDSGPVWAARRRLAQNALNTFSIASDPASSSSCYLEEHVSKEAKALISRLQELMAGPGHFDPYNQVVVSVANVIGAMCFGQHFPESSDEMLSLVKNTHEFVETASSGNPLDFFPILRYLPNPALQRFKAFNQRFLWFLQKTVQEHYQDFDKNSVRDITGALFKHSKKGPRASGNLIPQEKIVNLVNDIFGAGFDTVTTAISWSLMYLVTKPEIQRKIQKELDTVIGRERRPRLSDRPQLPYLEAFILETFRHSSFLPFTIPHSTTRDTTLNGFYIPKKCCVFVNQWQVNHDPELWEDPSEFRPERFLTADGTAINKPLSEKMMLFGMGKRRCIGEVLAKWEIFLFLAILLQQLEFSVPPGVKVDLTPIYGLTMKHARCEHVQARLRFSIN
Summary of the method: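 20nM CYP1A2, 100uM Luciferin-ME (=Km), 100mM KPO4; cpd 10 min RT; +NADPH regen, 60 min RT; stop/detect 20 min; luminescence. Normalized to furafylline 57 uM = full inhibition.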

[12] = measured here: cell count channel max response
[13] = measured here: lipid channel max response

Compound | outcome [1] | outcome [2] | Potency [3] | Potency [4] | outcome [5] | Potency [6] | activity change, negative = inhibition [7] | max response [7, 12] [%] | max response [7, 13] [%] | Potency [8] | activity change, negative = inhibition ([9]; at 17.2 µM (top of the series)) | activity change, negative = inhibition ([9]; at 38 µM (top of the series)) | Potency [10] | Potency [11]
CCN(CC)C(=O)N[C@H]1C=C2c3cccc4[nH]cc(c34)C[C@@H]2N(C)C1 | inactive | inactive | > 20.6 µM (inactive) | > 20.6 µM (inactive) | inactive | inactive | -1.39% (inactive) | -15.1 | -15.7 | 35.5 µM (active) | – | – | – | –
CN1[C@@H]2CCC[C@H]1CC(=O)C2 | inactive | inactive | > 20.6 µM (inactive) | > 20.6 µM (inactive) | inactive | inactive | -2.47% (inactive) | -0.588 | -3.94 | inactive | -4.22% (inactive) | – | – | –
CC[C@H]1C(=O)OC[C@H]1Cc1cncn1C | inactive | inactive | – | – | – | – | 0.358% (inactive) | -8.31 | -6.45 | inactive | – | 27.4% (inactive) and 31.8% (inactive) | inactive | –
C[N+]1(C)CCO[C@](O)(c2ccc(-c3ccc([C@]4(O)C[N+](C)(C)CCO4)cc3)cc2)C1 | – | inactive | > 20.6 µM (inactive) | > 20.6 µM (inactive) | – | inactive | -0.651% (inactive) | 6.3 | 5.83 | – | -13.9% (inactive) | – | – | inactive
C[C@H]1CC[C@@H]2[C@@H](C)C(=O)O[C@H]3O[C@@]4(C)CC[C@H]1[C@@]32OO4 | inactive | inactive | > 20.6 µM (inactive) | > 20.6 µM (inactive) | inactive | inactive | -3.8% (inactive) | -10.2 | -15 | inactive | -0.23% (inactive) | – | – | –
CCN1C[C@@]2(COC)CC[C@H](O)[C@@]34[C@@H]2C[C@@H]([C@@H]13)[C@]1(O)C[C@@H](OC)C2C[C@H]4[C@H]1[C@H]2OC(C)=O | inactive | inactive | > 20.6 µM (inactive) | > 20.6 µM (inactive) | inactive | inactive | 2.15% (inactive) | -6.46 | -5.05 | inactive | -14.2% (inactive) | – | – | –
O=C(NCNC(=O)N[C@H]1C(=O)NC(=O)N1CO)N[C@H]1C(=O)NC(=O)N1CO | inactive | inactive | > 20.6 µM (inactive) | > 20.6 µM (inactive) | – | inactive | -1.29% (inactive) | -9.3 | -8.35 | inactive | -14% (inactive) | – | – | –
CC(C)[C@@]1(NC(=O)[C@@H]2C[C@H]3c4cccc5[nH]cc(c45)C[C@@H]3N(C)C2)O[C@]2(O)[C@H]3CCCN3C(=O)[C@H](Cc3ccccc3)N2C1=O | inactive | inactive | > 20.6 µM (inactive) | > 20.6 µM (inactive) | inactive | inactive | -1.27% (inactive) | 6.35 | 5.89 | inactive | 1.85% (inactive) | – | – | –
